# Activity calls are given as the source filed them. The call rests on the fitted dose curve; in most records, active means well fitted inhibition curve with a large enough effect; inconclusive means small, poorly fitted or top-dose-only effect; inactive means flat fitted curve, though single readings scatter.
# Biological target: DNA polymerase III PolC-type (Bacillus subtilis (strain 168)) (UniProt P13267)
# Assay: qHTS Validation Assay for the Inhibitors of DNA Replication in Gram-Positive Bacteria (AID 485295);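 on activity change, negative = inhibition: reconstituted holoenzyme with PolC plus beta clamp SSB and primase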
# Settings: Gram-positive bacterial DNA replication assay; series mostly up to 57.1 µM; activity change, negative = inhibition: at the top concentration
# Experimental: B Subtilis DNA polymerase III holoenzyme complex was assayed for DNA production by fluorescent detection of the double-stranded DNA product with PicoGreen dye. The holoenzyme complex was reconstituted from the following purified protein components: DNA Polymerase III, beta subunit processivity factor, SSB single-stranded DNA binding protein, and Primase. Single-stranded, circular M13Gori was used as a substrate with dNTPs and NTPs also supplied to the substrate reagent. Compounds from the NCGC collection were incubated with the holoenzyme mixture for […] at room temperature to allow binding to occur, and then the reaction was started by the addition of substrate. After 30 min incubation at room temperature, PicoGreen solution containing EDTA was added to stop the reaction and to visualize the double-stranded DNA produced. Reaction progress was measured in a ViewLux CCD imager in fluorescence intensity mode by using 480 nm excitation and 540 nm emission filter set.
# 1. Thaw screening compounds.
# 2. Label assay plates. Prepare pipette tips, reagent reservoirs, buffers and controls.
# 1. Thaw Enzymes, DNA template, Nucleotides and PicoGreen dye concentrate. Thawed enzymes are stable on ice for ~1
# week. Other thawed components are stable indefinitely.
# 2. Prepare sufficient quantities of Enzyme, Substrate and PicoGreen Quench mixes (according to Table II). For the number of
# compound plates being screened.
# 3. Ensure that the tip wash station reservoirs have clean water and turn on recirculating chiller so that the chilled deck position
# 1. Load 2 uL of EDTA controls (250 mM, Background, 100 % inhibition) and 2 uL of DMSO controls (Negative control, 0%
# inhibition) in the screening plates (flat-bottomed black 384-well polypropylene, Greiner Bio-one).
# 2. Place Enzyme mix reservoir on the chiller position of the liquid handler deck. Make sure that chiller will maintain
# temperature of Enzyme mix at 4degC. Substrate mix and PicoGreen Quench can be stored at room temp.
# 3. Program liquid handling robotics to dispense 18 uL of Enzyme mix into assay plates. Wash tips.
# 4. Aspirate and dispense 2 uL of compound from compound plates, mix and Incubate at room temperature for 10 minutes.
# 5. Aspirate 5 ul of Substrate mix, dispense into assay plates and mix by pipetting. Wash tips.
# 6. Incubate at room temperature (21 +/- 1 deg C) for 20 minutes.
# 7. Quench reactions by addition of 25 uL PicoGreen Quench mix and mix by pipetting (using HTS robotics or bulk reagent
# dispenser such as a Multidrop or uFill). Keep plates in the dark or stacked until ready to read fluorescence.
# 8. Read fluorescence intensity of plates on plate reader using "Fluorescein (Ex 485 nm/ Em 535 nm, 0.1s)" setting.
# Potency means the concentration at half of the fitted maximal effect.
# Sequence of DNA polymerase III PolC-type (Bacillus subtilis (strain 168)) (P13267 whole entry, looked up): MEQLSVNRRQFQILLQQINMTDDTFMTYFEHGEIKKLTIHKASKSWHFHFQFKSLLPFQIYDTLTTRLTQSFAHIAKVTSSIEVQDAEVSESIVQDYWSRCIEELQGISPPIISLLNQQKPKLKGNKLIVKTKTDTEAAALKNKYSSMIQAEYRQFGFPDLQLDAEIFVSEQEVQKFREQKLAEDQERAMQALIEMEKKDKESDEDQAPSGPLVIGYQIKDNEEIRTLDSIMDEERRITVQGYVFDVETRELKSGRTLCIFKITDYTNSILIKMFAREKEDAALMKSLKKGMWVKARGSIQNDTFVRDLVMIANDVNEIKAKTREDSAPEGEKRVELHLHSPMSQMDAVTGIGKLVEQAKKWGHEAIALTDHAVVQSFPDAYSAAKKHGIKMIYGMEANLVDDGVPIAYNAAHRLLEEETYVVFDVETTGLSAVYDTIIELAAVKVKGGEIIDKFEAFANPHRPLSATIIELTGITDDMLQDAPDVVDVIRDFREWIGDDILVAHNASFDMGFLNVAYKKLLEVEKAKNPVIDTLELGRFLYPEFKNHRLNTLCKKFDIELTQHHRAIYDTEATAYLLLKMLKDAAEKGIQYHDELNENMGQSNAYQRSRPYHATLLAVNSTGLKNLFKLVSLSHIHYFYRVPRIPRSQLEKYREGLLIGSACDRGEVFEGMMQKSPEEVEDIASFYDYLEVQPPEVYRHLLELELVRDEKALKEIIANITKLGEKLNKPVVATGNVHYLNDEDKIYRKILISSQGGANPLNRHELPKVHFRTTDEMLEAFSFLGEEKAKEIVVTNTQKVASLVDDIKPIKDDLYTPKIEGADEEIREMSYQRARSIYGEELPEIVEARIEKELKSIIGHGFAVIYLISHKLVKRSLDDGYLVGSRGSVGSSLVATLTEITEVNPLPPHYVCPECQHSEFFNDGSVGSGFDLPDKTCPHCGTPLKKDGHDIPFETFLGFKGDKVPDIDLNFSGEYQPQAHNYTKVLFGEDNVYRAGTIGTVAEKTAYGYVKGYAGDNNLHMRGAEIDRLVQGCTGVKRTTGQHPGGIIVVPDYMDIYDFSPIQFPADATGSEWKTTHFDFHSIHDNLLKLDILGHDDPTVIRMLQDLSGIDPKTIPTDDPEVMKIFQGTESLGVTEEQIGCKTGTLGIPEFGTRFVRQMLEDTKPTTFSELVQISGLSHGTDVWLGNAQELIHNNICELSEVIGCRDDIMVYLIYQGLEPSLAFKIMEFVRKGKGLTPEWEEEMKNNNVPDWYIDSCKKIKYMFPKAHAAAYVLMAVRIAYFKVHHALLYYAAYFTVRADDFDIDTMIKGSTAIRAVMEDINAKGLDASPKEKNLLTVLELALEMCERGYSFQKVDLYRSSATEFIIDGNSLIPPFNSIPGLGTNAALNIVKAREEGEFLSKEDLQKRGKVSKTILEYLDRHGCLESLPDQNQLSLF
SMILES,"activity change, negative = inhibition",Potency
NC1CCc2cc(O)c(O)cc2C1 (stereo not given),-2.63% (inactive),–
CCCCc1ccc(C(=O)O)nc1,8.87% (inactive),–
Cc1c(C(=O)c2cccc3ccccc23)c2cccc3c2n1[C@H](CN1CCOCC1)CO3,-17.8% (inactive),–
NC(CCP(=O)(O)O)C(=O)O (stereo not given),3.14% (inactive),–
C=CCN1CC[C@]23CCCCC2[C@H]1Cc1ccc(O)cc13 (stereo not given in full),2.61% (inactive),–
CCCN1CCO[C@@H]2c3cc(O)ccc3OC[C@H]21,–,inactive
NCCc1c[nH]c2ccc(O)cc12,5.3% (inactive),–
O=C(Cc1ccc(Cl)c(Cl)c1)N1CCCCC1CN1CCCC1 (stereo not given),0.626% (inactive),–
O=C(O)Cc1cnc[nH]1,4.94% (inactive),–
O=C(N[C@H]1CN2CCC1CC2)c1ccc(Cl)cc1,4.2% (inactive),–
C[C@@H](N)Cc1cnc[nH]1,-1.19% (inactive),–
COc1cc(C(O)CN)ccc1O (stereo not given),4.97% (inactive),–
O=C(O)[C@@H]1CCN1,0.605% (inactive),–
c1ccc(CCCN2CCN(CCOC(c3ccccc3)c3ccccc3)CC2)cc1,-26.4% (inactive),–
C[C@]12N[C@H](Cc3ccccc31)c1ccccc12,-5.45% (inactive),–
CCCN(CCC)C1CCc2ccc(O)cc2C1 (stereo not given),5.06% (inactive),–
CNCCc1c[nH]c2ccc(O)cc12,-2.03% (inactive),–
CC[C@@H](C(N)=O)N1CCCC1=O,4.76% (inactive),–
CS(=N)(=O)CC[C@H](N)C(=O)O (stereo not given in full),-12.8% (inactive),–
COc1ccc2c(c[n+](C)c3c4cc5c(cc4ccc23)OCO5)c1OC,–,26.7 µM (active)

SMILES,"activity change, negative = inhibition",Potency
CC(Cc1ccc(O)cc1)NCC(O)c1cc(O)cc(O)c1 (stereo not given),0.878% (inactive),–
CC1=NN=C(c2ccc(N)cc2)c2cc3c(cc2C1)OCO3,-8.73% (inactive),–
c1ccc2sc(C3(N4CCCCC4)CCCCC3)cc2c1,1.39% (inactive),–
C[C@@H]1O[C@H](C[N+](C)(C)C)C[C@H]1O,-0.252% (inactive),–
O=C1CCCN1CC#CCN1CCCC1,8.14% (inactive),–
NCCc1c[nH]c2ccccc12,-2.6% (inactive),–
CC(=O)[C@H]1CCC2C3CC[C@H]4C[C@H](O)CC[C@]4(C)C3CC[C@@]21C (stereo not given in full),6.43% (inactive),–
C[C@]12CCC3C(CC[C@H]4C[C@H](O)CC[C@]34C)C1CC[C@@H]2C(=O)CO (stereo not given in full),-1.5% (inactive),–
Cc1nccc2c1[nH]c1ccccc12,3.09% (inactive),–
CC(C)NC(C)Cc1ccc(I)cc1 (stereo not given),3.81% (inactive),–
CN[C@@H]1C[C@@H](c2ccc(Cl)c(Cl)c2)c2ccccc21,10.7% (inactive),–
CC(C)Oc1cccnc1N(C)C1CCN(Cc2ccccc2)CC1,-3.98% (inactive),–
Clc1cnc(Oc2ccc(Oc3ncc(Cl)cc3Cl)cc2)c(Cl)c1,7.4% (inactive),–
NC(CP(=O)(O)O)C(=O)O (stereo not given),2.53% (inactive),–
NC(=O)CN1CC(O)CC1=O (stereo not given),2.52% (inactive),–
CC[C@@]1(O)C(=O)OCc2c1cc1n(c2=O)Cc2cc3ccccc3nc2-1,-3.21% (inactive),–
NC(N)=NOCCC(N)C(=O)O (stereo not given),-7% (inactive),–
Oc1ccc2c3c1O[C@H]1c4[nH]c5c(c4C[C@@]4(O)[C@@H](C2)N(CC2CC2)CC[C@]314)C[C@@]1(O)[C@H]2Cc3ccc(O)c4c3[C@@]1(CCN2CC1CC1)[C@H]5O4,5.16% (inactive),–
NCc1cc(=O)[nH]o1,5.64% (inactive),–
CN1C2CCC1CC(OC(=O)c1cc(Cl)cc(Cl)c1)C2 (stereo not given),4.21% (inactive),–
